From PubChem BioAssay (EPA / NIEHS)
Calls of active or inactive are those of the source. The calls were made as follows: active = hit-call score of the fitted dose curve at least 0.9, where 1 is the maximum; inactive = score below 0.9.

Assay: ATG_PBREM_CIS: Attagene CIS-FACTORIAL HepG2 Assay for human Phenobarbital-responsive Enhancer Module (PBREM) (AID 2282955)
Details: HepG2 PBREM cis-reporter, Attagene multiplexed transcription; actives raise or lower the signal
Protocol: ATG_CIS is a cell-based, multiplexed-readout assay that uses HepG2, a human liver cell line, with measurements taken at 24 hours after chemical dosing in a 24-well plate.ATG_PBREM_CIS is one of 52 assay component(s) measured or calculated from the ATG_CIS assay. It is designed to make measurements of mRNA induction, a form of inducible reporter, as detected with fluorescence intensity signals by Reverse transcription polymerase chain reaction (RT-PCR) and Capillary electrophoresis technology.Data from the assay component ATG_PBREM_CIS was analyzed into 1 assay endpoint. This assay endpoint, ATG_PBREM_CIS, was analyzed with bidirectional fitting relative to DMSO as the negative control and baseline of activity. Using a type of inducible reporter, measures of mRNA for gain or loss-of-signal activity can be used to understand the reporter gene at the transcription factor-level as they relate to the gene NR1I3. Furthermore, this assay endpoint can be referred to as a primary readout, because this assay has produced multiple assay endpoints where this one serves a reporter gene function. To generalize the intended target to other relatable targets, this assay endpoint is annotated to the nuclear receptor intended target family, where the subfamily is non-steroidal.
Human liver HepG2 cells are transiently transfected with multiple reporter transcription units (MRTUs) in 6-well plates using FuGene 6 reagent (Roche; 3 ml FuGene/1 mg DNA). The MRTU constructs are regulated by a cis-regulating element (promoter). […] A major difference between the CIS and TRANS system is that in CIS activities of endogenous TFs are measured, whereas the TRANS assay evaluates changes in activities of exogenous, chimeric NR-Gal4 proteins. […] At the end of 24 hour incubation, total RNA was isolated using TriZol reagent (Invitrogen). The isolated RNA is then reverse-transcribed using oligo(dT) primer and Mo-MLV reverse transcriptase (Invitrogen) with DNAse I (Ambion) treatment for 30 min. The one-tenth of the produced cDNA was amplified by PCR using Taq DNA polymerase (Invitrogen) and two reporter sequence-specific primers. The PCR products were fluorescently labeled by primer extension with 6-arboxyfluorescein (6-FAM) 5'-labeled reporter sequence-specific primer (2 min at 95 C, 20 s at 68 C and 10 min at 72 C) and these products were digested with 5U of HpaI (New England Biolabs) for 2h at 37 C. The fragments were purified using Qiaquick PCR columns (Qiagen), analyzed on an ABI 3130xL genetic analyzer (Applied Biosystems) with peak positions identified by using a set of X-rhodamine (ROX)-labeled MapMarker1000 molecular weight standards (BioVentures). The raw capillary electrophoresis data was processed using Attagraph software (Attagene).

outcome, inactive:
C=C[Si](OC(C)=O)(OC(C)=O)OC(C)=O, Nc1nc2ccccc2[nH]1, Cc1ccc(C(C)(C)C)cc1, COC(=O)c1cc(Cl)ccc1[N+](=O)[O-], CC=CCO, COCc1c(C(C)C)nc(C(C)C)c(/C=C/[C@@H](O)C[C@@H](O)CC(=O)O)c1-c1ccc(F)cc1, COC(=O)/C=C\C(=O)O, CCOc1ccc(N)c([N+](=O)[O-])c1, CC1(C)S[C@@H]2[C@H](NC(=O)COc3ccccc3)C(=O)N2[C@H]1C(=O)O, CC(C)CC(O)Cc1ccccc1 (stereo not given), CC(=O)Oc1ccc(C(C)=O)cc1, CC/C=C\CCOC(=O)CCCCC, CCCCCCCCCCCCCCCCCC#N, O=C(OCC1CCC2OC2C1)C1CCC2OC2C1 (stereo not given), CCCCC(CC)COCC1CO1 (stereo not given), OCCCS, C[C@]12C=CC(=O)C=C1CC[C@@H]1[C@@H]2[C@@H](O)C[C@@]2(C)[C@H]1CC[C@]2(O)C(=O)CO, CC(=O)NS(=O)(=O)c1ccc(N)cc1, CCCCC/C=C\CCC=O, CC1OC1C1CCC2(C)OC2C1 (stereo not given), CC1=NC(C)OC1C (stereo not given), COC(=O)c1c(C)cc(O)c(C)c1O, O=C1c2cccc(O)c2C(=O)c2c(O)cc(CO)cc21, N#CCc1ccc(Cl)cc1Cl, O=[N+]([O-])C1(Br)COCOC1, C=C(C)[C@@H]1CCC2=CCC[C@@H](C)[C@]2(C)C1, OCCNCc1ccccc1, CCOC(=O)CC, COC(=O)C1=C(C)NC(C)=C(C(=O)OCC(C)C)C1c1ccccc1[N+](=O)[O-] (stereo not given), Nc1ccc(Oc2ccc(N)c(N)c2)cc1, O=CC1CC1, Cc1cc(=O)n(-c2ccccc2)n1C, CCCCCCCOC(=O)CCC, NNC(=O)c1cccc(C(=O)NN)c1, CCC(C)C=O (stereo not given), Oc1ccc(Cl)cc1Cc1cc(Cl)ccc1O, CC(C)=CCCC(C)C=O (stereo not given), O=C(O)CC(C(=O)O)C(CC(=O)O)C(=O)O (stereo not given), NC(CO)(CO)CO, O=C1CCCC(=O)O1
